Values joined by “and” are separate entries in the source; they are usually repeats but may differ in a detail not shown here. Equal values may be shown once. This is part of a sample that, as a whole, favours compounds with a hit. Of some 79,000 tested, about 15% had one in any assay. Active and inactive are the calls of the source. No stated cut-off is given here; in the data, active means growth inhibition above about 70%; inactive means the rest.
Key:
[1] = NCI Yeast Anticancer Drug Screen. Data for the rad50 strain (AID 155);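 further: 0% = growth of vehicle-only cultures of the same strain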; conditions: S. cerevisiae rad50 strain growth inhibition, stronger effect = higher value; at 50.0 µM unless noted
Procedure, shortened: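 Inhibition values express reduced yeast growth in compound-treated cultures relative to vehicle-treated controls.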

[2] = NCI Yeast Anticancer Drug Screen. Data for the mec2-1 strain (AID 157); conditions: S. cerevisiae mec2-1 strain, stronger effect = higher value; at 50.0 µM unless noted
Procedure, shortened: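 Using mec2-1 yeast: add compound, measure growth, express inhibition versus vehicle-treated cultures.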

[3] = NCI Yeast Anticancer Drug Screen. Data for the sgs1 mgt1 strain (AID 161);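 further: 0% = growth of cultures given vehicle only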; conditions: S. cerevisiae sgs1 mgt1 strain, stronger effect = higher value; at 50.0 µM unless noted
Procedure, shortened: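 Yeast cells carrying a defined DNA-repair defect were exposed to test compounds. Growth inhibition was measured relative to vehicle-treated controls.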

[4] = NCI Yeast Anticancer Drug Screen. Data for the cln2 rad14 strain (AID 165);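 further: 0% = growth equal to vehicle treated cultures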; conditions: S. cerevisiae cln2 rad14 strain, stronger effect = higher value; at 50.0 µM unless noted
Procedure, shortened: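 Yeast strain cln2 rad14, bearing defects in cell cycle control and DNA repair, serves as the test system; values reflect growth inhibition compared with vehicle.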

[5] = NCI Yeast Anticancer Drug Screen. Data for the bub3 strain (AID 167); conditions: S. cerevisiae bub3 mutant strain, stronger effect = higher value; at 50.0 µM unless noted
Procedure, shortened: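 Steps: expose the mutant yeast strain to compound; grow alongside vehicle-treated cultures; measure growth; express inhibition against the vehicle cultures.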

[6] = NCI Yeast Anticancer Drug Screen. Data for the mlh1 rad18 strain (AID 175); conditions: S. cerevisiae mlh1 rad18 strain growth inhibition, stronger effect = higher value; at 50.0 µM unless noted
Procedure, shortened: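 Steps: expose repair-defective yeast to compound; measure growth; express inhibition against vehicle-treated controls.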

Measured: growth inhibition

CCCCCCCSCC(=O)OCC
inactive: [1] -12.6% | [2] -19.8% | [3] -22.5% | [4] 7.2% | [5] -6.5% | [6] -5.75%

c1ccc2c(c1)ncn2Sn1cnc2ccccc21
inactive: [1] 1.8% and 2.7% | [2] 16.9% and -0.1% | [3] 3.8% and -3.35% | [4] -12.4% and 15.5% | [5] 2.95% and 11.1% | [6] 6.9% and 20.9%

O=C(O)Cc1ccc(-c2cn3c(n2)sc2ccccc23)cc1
inactive: [1] 58.1% | [2] 22.3% | [3] 0.05% | [4] 5.45% | [5] 24.8% | [6] 16.4%

CC(CC(=O)O)(CC(=O)O)C(=O)O
inactive: [1] 16.1% | [2] -17.9% | [3] -28.9% | [4] 12.6% | [5] -29.4% | [6] -22.9%

CS(=O)(=O)c1cccc(C(=O)O)c1
inactive: [1] 12.4% | [2] 7.65% | [3] 4.05% | [4] -16.1% | [5] 1.35% | [6] -18%

COc1ccccc1C(=O)N/N=C/c1cccc([N+](=O)[O-])c1
inactive: [1] -2.15% | [2] 3.1% | [3] 13.7% | [4] -11.7% | [5] 29.1% | [6] 4.75%

COC(=O)c1cc(NC(=O)Nc2cccc(C(C)=O)c2)cc(C(=O)OC)c1
inactive: [1] -9.75% | [2] 31.2% | [3] 25.6% | [4] -10.2% | [5] 37.6% | [6] 36.4%

Nc1cc([N+](=O)[O-])ccc1C(=O)O
inactive: [1] 15.2% | [2] 0.05% | [3] -11.4% | [4] -3.1% | [5] 2.65% | [6] -14.3%

FC1=C(F)C2(F)C3CCC(O3)C2(F)C(Br)=C1F (stereo not given)
inactive: [1] -9.6% | [2] -3.3% | [3] 3.2% | [4] -1.35% | [5] -6.15% | [6] 4.5%

COC(=O)N/N=C(/CCC(=O)Nc1ccc(C)c(C)c1)CC(=O)C(C)(C)C
inactive: [1] -10.8% | [2] -12.1% | [3] 8.45% | [4] 2% | [5] 19.1% | [6] -1.9%

O=C1c2ccccc2-c2c1c1ccccc1c(=O)n2-c1ccccc1
inactive: [1] -1.7% | [2] -26.1% | [3] 6% | [4] -5.85% | [5] -13.6% | [6] -51.6%

COC(=O)c1ccccc1NC(=O)c1c(-c2ccccc2Cl)noc1C
active: [1] 72% | [3] 88.6% | [5] 77.2%
inactive: [2] 67.8% | [4] 46.9% | [6] 54.9%

Nc1ccc2c(c1)C(=O)c1cc(Cl)cc(Cl)c1-2
inactive: [1] 0% | [2] -4.75% | [3] -0.5% | [4] -44% | [5] 7.05% | [6] 2.25%

COc1cc(CCCC(C(=O)O)C(=O)O)cc(OC)c1OC
inactive: [1] 14.2% | [2] -13.3% | [3] -11.9% | [4] 15.8% | [5] -0.9% | [6] 11.7%

O=C(OCC1OCOC2C(COC(=O)c3ccccc3)OCOC12)c1ccccc1 (stereo not given)
inactive: [1] 9.05% | [2] 4.35% | [3] 8.05% | [4] 4.8% | [5] 13.7% | [6] 15.7%

Cc1ccc(Nc2nc(N)nc3c2ncn3C2OC(CO)C(O)C2O)cc1 (stereo not given)
inactive: [1] 25.8% | [2] 2.6% | [3] 7.85% | [4] -3.75% | [5] 18.6% | [6] 7.35%

CCOC(=O)Cc1nc(/C(C#N)=C/c2ccco2)[nH]c(=O)c1C#N
inactive: [1] 2.4% | [2] 7.8% | [3] 30.9% | [4] 34.2% | [5] 8.15% | [6] 39.6%

COc1ccccc1OC(=O)Nc1ccc(S(=O)(=O)NC2CCCCC2)cc1
inactive: [1] 12.1% | [2] -10.8% | [3] 0% | [4] 2.25% | [5] -5.95% | [6] -2.2%

Cc1cc(C)c(C(=O)Cc2ccccc2)c(C)c1
inactive: [1] 18.4% | [2] 15.6% | [3] 20.2% | [4] 12.4% | [5] 11.4% | [6] 9.45%

O=C(Nc1nncs1)c1cnccn1
inactive: [1] -1.85% | [2] -6.3% | [3] 14.2% | [4] -3.15% | [5] 11.3% | [6] -71.5%

COC(=O)[C@]1(C)CCCC2(C)C1CC[C@H]1C=C(C)[C@H]3CCC12C3 (stereo not given in full)
inactive: [1] 14% | [2] 12.2% | [3] -25.1% | [4] 6.7% | [5] -1.25% | [6] 15.7%

CCC(C(N)=O)c1ccccc1 (stereo not given)
inactive: [1] -16.3% | [2] -5.65% | [3] 13.9% | [4] -6.75% | [5] -3.9% | [6] -3.6%

O=C(O)Cc1cc2c(cc1I)OCO2
inactive: [1] -1.2% | [2] 22.9% | [3] 2.15% | [4] -18.9% | [5] -11.2% | [6] -0.55%

Cc1cc(Cl)ccc1NC(=O)C(=O)Cc1ccc([N+](=O)[O-])c([N+](=O)[O-])c1CC(=O)C(=O)Nc1ccc(Cl)cc1C
inactive: [1] -10.6% | [2] -30.4% | [3] -13.6% | [4] -7.8% | [5] 18.6% | [6] 7%

CC1(C)CCC(CC(=O)O)(CC(=O)O)CC1
inactive: [1] -5.25% | [2] 8.8% | [3] -1.7% | [4] -17.3% | [5] -2.9% | [6] 11.4%

Cc1c(CCN2CCOCC2)c(N2CCOCC2)n2c(nc3ccccc32)c1C#N
inactive: [1] -14.7% | [2] -11.9% | [3] -9.2% | [4] 1% | [5] -16.3% | [6] -15%

NC(N)=NC(N)=Nc1ccc(S(=O)(=O)O)cc1
inactive: [1] -4.7% | [2] -26.9% | [3] -47% | [4] -22.7% | [5] -29.6% | [6] -11.8%

O=c1cc(CBr)c2ccc(O)cc2o1
inactive: [1] -34.1% | [2] 2.55% | [3] -23.8% | [4] 8.3% | [5] -18.2% | [6] -44.5%

CC1C(=O)N(c2ccccc2)NC12CCCc1ccccc12 (stereo not given)
inactive: [1] -15.2% | [2] -7.3% | [3] -34.8% | [4] 16.6% | [5] 25.1% | [6] 27.6%

[N-]=[N+]=NC1(N=[N+]=[N-])C(=O)Nc2ccccc2C1=O (stereo not given)
inactive: [1] 15.5% | [2] 14.8% | [3] 2.55% | [4] 3.65% | [5] -10.2% | [6] 12.6%

COc1ccccc1OC(=O)c1ccccc1
inactive: [1] -27.4% | [2] 7.4% | [3] -22.8% | [4] -9.1% | [5] 11.5% | [6] -5.35%

Oc1ccccc1C1CCCC1
inactive: [1] 5.55% | [2] -10% | [3] -4.75% | [4] 3.7% | [5] 0.25% | [6] -2.45%

CC(=O)OCCOCNC(=S)N/N=C(\C)c1ccco1
inactive: [1] -19.9% | [2] -8.3% | [3] 3.4% | [4] 3.8% | [5] -4.95% | [6] -11.9%

ClCc1ccc(OCc2ccccc2)cc1
inactive: [1] -2.85% | [2] -1.45% | [3] -11.2% | [4] 9.3% | [5] -29.1% | [6] -6.25%

[N-]=[N+]=Nc1ccc2nc(N)nc(N)c2c1
inactive: [1] -4.25% | [2] 5.7% | [3] 2.85% | [4] -33.9% | [5] -7.45% | [6] -5.2%

COC(=O)CC1CCS(=O)(=O)C1 (stereo not given)
inactive: [1] -6.6% | [2] 6.35% | [3] -5.7% | [4] -37.4% | [5] -4.4% | [6] 0%

O=C(NC(Cc1ccc(I)cc1)C(=O)O)c1ccc(Br)cc1 (stereo not given)
inactive: [1] -4.3% | [2] -5.65% | [3] 2.8% | [4] 12.1% | [5] -9.4% | [6] -0.9%

CC(=O)Nc1cccc(OC(=O)Nc2ccc(F)c(Cl)c2)c1
inactive: [1] 57.6% | [2] 60.7% | [5] 56.8%
active: [3] 71.7% | [4] 70.7% | [6] 82%

O=C1NC(N/N=C\C(O)C(O)C(O)C(O)CO)=N/C1=C/c1ccc(Cl)cc1 (stereo not given)
inactive: [1] 28.1% and 32% | [2] 8.95% and 15.7% | [3] 1.45% and 10.8% | [4] -0.6% and 13.4% | [5] -0.2% and 6.45% | [6] 10.6% and 9.2%

NC(=O)c1c([N+](=O)[O-])ncn1C1OC(CO)C(O)C1O (stereo not given)
inactive: [1] 20.5% | [2] -7.75% | [3] -5.8% | [4] -12.2% | [5] 5.8% | [6] 14.1%
